Results published in PubChem BioAssay.
Activity calls are given as the source filed them.

How the values were obtained:
[1] = optical density shifts of acrAB sulA E. coli – strain DRC41, OD650, 48 h, E. coli filamentation inducer project, primary screen (AID 1152); conditions: higher = more signal, called active from +8 up or from −8 down;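 further: E. coli MC1000 strain DRC41 lacking acrAB efflux pump and sulA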
[2] = probe aLefty1 binding on compound microarray – biochemical, small-molecule microarray, 635/667 nm fluorescence, primary screen (AID 1153); conditions: higher = more signal;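 further: score merges spot fluorescence with signal-to-noise ratio from the scanned slide images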
[3] = plasmodial surface anion channel blockers, osmotic lysis – cell-based, P. falciparum Indochina, OD700, 1 h, primary screen (AID 1154); conditions: P. falciparum Indochina infected RBC osmotic lysis, higher = more signal, called active from +8 up or from −8 down
[4] = plasmodial surface anion channel blockers, osmotic lysis – cell-based, P. falciparum Indochina, OD700, 2 h, primary screen (AID 1155);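 further: lysis reports solute entry through the parasite surface anion channel PSAC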; conditions: P. falciparum Indochina infected erythrocytes, higher = more signal, called active from +8 up or from −8 down
[5] = changes in parasitized red cell lysis, either direction – P. falciparum Indochina, OD700, 3 h, PSAC antagonist project, primary screen (AID 1156); conditions: P. falciparum-infected erythrocytes, osmotic lysis, higher = more signal, called active from +8 up or from −8 down
[6] = plasmodial surface anion channel blockers, osmotic lysis – cell-based, P. falciparum Indochina, OD700, 18 h, primary screen (AID 1157); conditions: P. falciparum Indochina infected erythrocytes, osmotic lysis OD700, 18 h; higher = more signal, called active from +8 up or from −8 down
[7] = S6 kinase pathway phospho-S6 level changes – cell-based, A549, cytoblot, luminescence, serum-stimulated, primary screen (AID 1158); conditions: 5 h, higher = more signal;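 further: serum-stimulated A549 lung adenocarcinoma cells; signal is phosphorylated S6 detected by cytoblot immunostaining with HRP secondary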
[8] = target: NADPH oxidase 2 (Homo sapiens) (UniProt P04839); assay: compounds shifting NOX2 Amplex Red fluorescence – cell-based, HEK293-NOX2, PMA-stimulated, NOX inhibitor project, primary screen (AID 1159); conditions: 45 min, higher = more signal, called active from +8 up or from −8 down; further: test concentration not given here
Chain of NADPH oxidase 2 (Homo sapiens) (P04839 whole entry, looked up): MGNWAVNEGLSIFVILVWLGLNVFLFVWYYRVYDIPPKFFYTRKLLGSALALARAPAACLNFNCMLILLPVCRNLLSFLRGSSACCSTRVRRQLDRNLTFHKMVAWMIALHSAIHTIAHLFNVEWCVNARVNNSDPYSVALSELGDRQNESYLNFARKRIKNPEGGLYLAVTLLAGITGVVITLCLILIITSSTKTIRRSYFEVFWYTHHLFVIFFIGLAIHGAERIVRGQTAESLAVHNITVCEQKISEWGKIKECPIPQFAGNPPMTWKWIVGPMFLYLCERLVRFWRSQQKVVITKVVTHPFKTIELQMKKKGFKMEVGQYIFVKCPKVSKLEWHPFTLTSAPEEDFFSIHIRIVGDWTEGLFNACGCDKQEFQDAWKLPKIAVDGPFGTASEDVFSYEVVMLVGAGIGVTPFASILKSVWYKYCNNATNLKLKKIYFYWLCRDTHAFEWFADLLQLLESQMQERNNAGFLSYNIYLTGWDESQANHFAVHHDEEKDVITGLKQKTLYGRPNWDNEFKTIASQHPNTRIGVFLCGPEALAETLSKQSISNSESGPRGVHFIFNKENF

[9] = target: NADPH oxidase 4 (Homo sapiens) (UniProt Q9NPH5); assay: compounds shifting NOX4 Amplex Red fluorescence – cell-based, HEK293-NOX4, tetracycline-induced, NOX inhibitor project, primary screen (AID 1160); conditions: HEK293-NOX4, Amplex Red H2O2 fluorescence, 45 min; higher = more signal, called active from +8 up or from −8 down
Chain of NADPH oxidase 4 (Homo sapiens) (Q9NPH5 whole entry, looked up): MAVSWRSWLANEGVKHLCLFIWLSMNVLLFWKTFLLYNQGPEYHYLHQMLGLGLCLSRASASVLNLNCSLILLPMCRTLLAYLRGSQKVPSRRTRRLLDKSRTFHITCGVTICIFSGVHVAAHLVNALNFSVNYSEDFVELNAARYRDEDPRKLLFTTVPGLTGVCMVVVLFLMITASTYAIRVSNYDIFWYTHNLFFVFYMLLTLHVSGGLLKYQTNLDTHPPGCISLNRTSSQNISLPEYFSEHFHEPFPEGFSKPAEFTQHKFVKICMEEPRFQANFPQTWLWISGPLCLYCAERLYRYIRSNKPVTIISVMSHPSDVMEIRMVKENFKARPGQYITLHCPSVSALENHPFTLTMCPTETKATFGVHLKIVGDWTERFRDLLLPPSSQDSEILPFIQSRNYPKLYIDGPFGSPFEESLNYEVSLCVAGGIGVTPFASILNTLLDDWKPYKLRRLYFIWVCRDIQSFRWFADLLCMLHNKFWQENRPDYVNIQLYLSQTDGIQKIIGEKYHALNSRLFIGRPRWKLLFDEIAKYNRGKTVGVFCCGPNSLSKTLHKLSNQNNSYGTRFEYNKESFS

[10] = target: NADPH oxidase 5 (Homo sapiens) (UniProt Q96PH1); assay: compounds shifting NOX5 Amplex Red fluorescence – cell-based, HEK293-NOX5, NOX inhibitor project, primary screen (AID 1161); conditions: HEK293-NOX5, ionomycin, 45 min, higher = more signal
Chain of NADPH oxidase 5 (Homo sapiens) (Q96PH1 whole entry, looked up): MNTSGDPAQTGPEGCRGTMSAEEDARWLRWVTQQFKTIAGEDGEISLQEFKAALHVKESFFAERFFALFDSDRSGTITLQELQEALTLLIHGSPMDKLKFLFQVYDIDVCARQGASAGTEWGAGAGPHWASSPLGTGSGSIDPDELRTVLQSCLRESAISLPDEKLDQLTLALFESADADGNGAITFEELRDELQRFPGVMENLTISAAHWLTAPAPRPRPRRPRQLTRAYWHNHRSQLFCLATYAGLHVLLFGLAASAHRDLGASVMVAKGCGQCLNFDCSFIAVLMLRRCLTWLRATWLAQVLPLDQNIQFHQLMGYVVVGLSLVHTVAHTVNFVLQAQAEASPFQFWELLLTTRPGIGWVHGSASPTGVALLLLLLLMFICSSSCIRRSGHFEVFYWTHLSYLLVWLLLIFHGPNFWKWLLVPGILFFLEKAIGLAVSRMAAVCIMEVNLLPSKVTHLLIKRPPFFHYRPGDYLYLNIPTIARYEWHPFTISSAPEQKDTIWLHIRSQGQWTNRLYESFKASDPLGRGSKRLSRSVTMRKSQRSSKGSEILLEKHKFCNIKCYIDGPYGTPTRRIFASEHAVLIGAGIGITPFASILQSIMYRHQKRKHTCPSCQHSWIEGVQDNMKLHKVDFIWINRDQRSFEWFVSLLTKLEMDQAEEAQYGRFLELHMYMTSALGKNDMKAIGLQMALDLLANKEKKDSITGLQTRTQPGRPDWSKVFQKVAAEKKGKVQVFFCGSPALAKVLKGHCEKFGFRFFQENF

SMILES	z-score [1]	composite z-score [2]	z-score [3]	z-score [4]	z-score [5]	z-score [6]	z-score [7]	z-score [8]	z-score [9]	z-score [10]
CC#CCO[Si](C#Cc1ccccc1)(C(C)C)C(C)C	-0.112 (inactive)	-0.193	0.175 (inactive)	-0.286 (inactive)	-0.975 (inactive)	-0.4 (inactive)	-1.16	-2.19 (inactive)	-0.176 (inactive)	-0.624
COc1ccc([Si](C)(C)[C@@H]2[C@@H](CCO)O[C@]3(C(=O)N(Cc4ccccc4)c4ccc(N5C(=O)c6cccc7cccc5c67)cc43)[C@H]2C)cc1	0.487 (inactive)	-0.0111	2.72 (inactive)	2.2 (inactive)	0.504 (inactive)	1.16 (inactive)	-0.0126	0.326 (inactive)	0.1 (inactive)	2.32
CC(C)NC(=O)[C@@]1(C)c2ccccc2C(=O)N(Cc2ccc(OC(F)(F)F)cc2)[C@H]1c1ccc(CO)cc1	-0.362 (inactive)	0.0004	2.96 (inactive)	0.857 (inactive)	1.89 (inactive)	0.254 (inactive)	0.0795	0.415 (inactive)	-0.667 (inactive)	1.99
C=C(/C(=C/C[C@H](OC(=O)c1ccncc1)c1ccc(CO)o1)c1cnc2ccccc2c1)C(C)C	-0.833 (inactive)	0.0844	6.75 (inactive)	1.37 (inactive)	1.47 (inactive)	0.528 (inactive)	-0.702	1.42 (inactive)	0.0654 (inactive)	-0.415
NCCCCCNC(=O)[C@@H]1C[C@@H]2C(=O)N[C@@H](CCCCN)C(=O)N2[C@@H]1c1ccc(O)cc1	-0.175 (inactive)	0.739	3.95 (inactive)	1.74 (inactive)	-2.34 (inactive)	0.937 (inactive)	-0.912	1.5 (inactive)	1.85 (inactive)	1.48
CC1CC/C=C\[C@H]2OC34C=CCN(Cc5ccccc5)C(=O)[C@H]3N(C(CO)C(C)C)C(=O)[C@@H]4C2C(=O)O1 (stereo not given in full)	0.084 (inactive)	-0.149	1.42 (inactive)	0.667 (inactive)	0.97 (inactive)	0.304 (inactive)	-0.529	1.84 (inactive)	0.983 (inactive)	2.21
COc1ccc(C#Cc2ccc3c(c2)[C@]2(C(=O)N3)[C@H](c3ccc(O)cc3)N3[C@H](c4ccccc4)[C@H](c4ccccc4)OC(=O)[C@H]3[C@@H]2C(=O)Nc2nc3ccccc3s2)cc1	1.38 (inactive)	0.0994	0.92 (inactive)	0.347 (inactive)	2.43 (inactive)	0.59 (inactive)	0.498	1.13 (inactive)	-0.838 (inactive)	-1.34
COc1ccc(C#Cc2ccc3c(c2)[C@]2(C(=O)N3)[C@H](c3ccc(OCCO)cc3)N3[C@H](c4ccccc4)[C@H](c4ccccc4)OC(=O)[C@H]3[C@@H]2C(=O)NC[C@H](O)c2ccccc2)cc1	1.01 (inactive)	0.145	1.97 (inactive)	1.76 (inactive)	-0.403 (inactive)	1.08 (inactive)	0.0701	0.893 (inactive)	0.194 (inactive)	-0.0443
COC(=O)[C@@]1(Cc2ccccc2)[C@H]2c3cc(C(=O)N4CCCC4)n(CCc4ccccn4)c3C[C@H]2CN1C(=O)c1ccccc1	-1.5 (inactive)	0.928	1.93 (inactive)	0.0978 (inactive)	1.54 (inactive)	0.569 (inactive)	-0.266	0.267 (inactive)	0.311 (inactive)	-3.01
COc1ccccc1CN1C(=O)c2ccccc2[C@](Cc2ccccc2I)(C(=O)O)[C@@H]1c1ccc(CO)cc1	1.03 (inactive)	0.0366	5.55 (inactive)	1.09 (inactive)	-0.0546 (inactive)	0.426 (inactive)	-0.523	1.03 (inactive)	0.616 (inactive)	0.646
CS(=O)(=O)CCOC(=O)C1=CC(c2ccc(CO)cc2)=CC(C2CC2)N(Cc2sc3ccccc3c2Cl)C=C1C(=O)OCCS(C)(=O)=O (stereo not given)	-3.12 (inactive)	0.141	13.8 (active)	3.35 (inactive)	0.239 (inactive)	1.39 (inactive)	0.044	0.932 (inactive)	0.186 (inactive)	-0.935
C#Cc1cc2ccccc2oc1=O	-1.44 (inactive)	0.228	3.02 (inactive)	0.858 (inactive)	0.898 (inactive)	0.656 (inactive)	-0.668	0.0724 (inactive)	-1.35 (inactive)	-0.807
Cc1ccc(S[C@]2(C(=O)NCc3ccccc3)CC(=O)N(C3CCCCC3)[C@@H]2c2ccc(CO)cc2I)cc1	-0.148 (inactive)	-0.142	5.8 (inactive)	1.34 (inactive)	1.04 (inactive)	0.841 (inactive)	0.0194	-0.031 (inactive)	0.193 (inactive)	1.79
CCCCC(=C=CC[C@H](O)c1ccc(OCCO)cc1)CCO	-0.495 (inactive)	-0.0967	12.9 (active)	1.77 (inactive)	1.06 (inactive)	0.627 (inactive)	-0.517	-0.649 (inactive)	-0.798 (inactive)	-2.06
C=C[C@@H](CO)N(Cc1ccc(OC)cc1)S(=O)(=O)c1ccc(Br)cc1	1.77 (inactive)	-0.639	2.48 (inactive)	-0.457 (inactive)	-1.21 (inactive)	-1.1 (inactive)	1.66	-1.84 (inactive)	0.114 (inactive)	-1.26
C=CCC(OC(C)=O)[C@@H]1[C@@H](N(Cc2ccc(-c3cccc(C(F)(F)F)c3)o2)C(=O)Cc2ccc(OC)cc2)c2cc(OCCCO)ccc2N1C(=O)c1ccc(-c2ccccc2)cc1 (stereo not given in full)	-1.12 (inactive)	0.235	0.922 (inactive)	-0.393 (inactive)	1.81 (inactive)	0.0651 (inactive)	-0.199	-1.2 (inactive)	-1.15 (inactive)	-1.35
O=C(Cc1ccccc1)[C@H]1C2C=CCCC(c3ccccc3)=C2CN1Cc1ccccc1 (stereo not given in full)	2.46 (inactive)	-0.151	0.567 (inactive)	0.186 (inactive)	0.879 (inactive)	0.06 (inactive)	-0.0984	-0.534 (inactive)	0.773 (inactive)	1.13
O=C(O)[C@@H]1C[C@@H]2C(=O)N3CCC[C@H]3C(=O)N2[C@@H]1c1ccc(O)cc1	2.3 (inactive)	0.266	3.69 (inactive)	-0.325 (inactive)	-3.21 (inactive)	-1.54 (inactive)	0.722	-8.21 (active)	-4.92 (inactive)	-5.18
COc1cc(OC)c(C(O)C2C=CC3C(=O)N(Cc4ccccc4)C(=O)C3N2n2cnnc2)cc1Br (stereo not given)	-1.21 (inactive)	0.0509	-0.0011 (inactive)	-0.731 (inactive)	1.34 (inactive)	-2.29 (inactive)	1.71	-3.2 (inactive)	-1.35 (inactive)	-3.53
CCCCCC1=C2CNC(C)(C(=O)OC)C=C2C(C)C1=O (stereo not given)	-1.81 (inactive)	-0.0236	0.585 (inactive)	0.0544 (inactive)	0.777 (inactive)	0.373 (inactive)	-0.628	0.116 (inactive)	-2.6 (inactive)	-3.07
Cc1ccc(NN2C(C(O)c3c(F)cccc3Cl)C=CC3C(=O)N(C4CCCCC4)C(=O)C32)cc1 (stereo not given)	0.0905 (inactive)	0.23	12.9 (active)	1.86 (inactive)	2.45 (inactive)	0.902 (inactive)	-0.319	-1.41 (inactive)	-0.336 (inactive)	-1.67
Cc1ccc(S[C@]2(C(=O)NCCN3CCOCC3)CC(=O)N(Cc3ccccc3Cl)[C@@H]2c2ccc(CO)cc2I)cc1	0.377 (inactive)	1.55	5.93 (inactive)	0.989 (inactive)	0.676 (inactive)	0.4 (inactive)	-0.389	1.78 (inactive)	-1.12 (inactive)	1.15
CC(C)c1ccc(NN2C(C(O)c3ccc(F)cc3)C=CC3C(=O)N(c4ccccc4)C(=O)C32)cc1 (stereo not given)	-0.601 (inactive)	0.498	3.82 (inactive)	1.76 (inactive)	0.0964 (inactive)	1.44 (inactive)	-1.05	-1.15 (inactive)	-2.78 (inactive)	-2.6
CCCCCCCCCC(O)C1C=CC2C(=O)N(c3ccccc3)C(=O)C2N1Nc1cc(OC)c(OC)c(OC)c1 (stereo not given)	-3.95 (inactive)	0.448	7.78 (inactive)	1.84 (inactive)	-0.372 (inactive)	-0.449 (inactive)	1.05	-2.86 (inactive)	-4.13 (inactive)	-2.67
CCOC(=O)C[C@H]1[C@H](OC(=O)c2ccc(C(=O)c3ccccc3)cc2)[C@@H](NC(=O)c2ccc(-c3ccccc3)cc2)c2cc(OCCCO)ccc2N1C(=O)Cc1ccc(OC)cc1	0.548 (inactive)	0.344	11.8 (active)	1.62 (inactive)	-0.455 (inactive)	0.429 (inactive)	0.53	-0.44 (inactive)	0.397 (inactive)	0.501
N[C@@H](Cc1ccccc1)C(=O)NCc1cn(Cc2ccccc2)nn1	0.676 (inactive)	0.397	-0.39 (inactive)	0.262 (inactive)	-0.0107 (inactive)	-0.0074 (inactive)	0.0064	0.64 (inactive)	0.359 (inactive)	0.255
